From PubChem BioAssay
In the library only some 2.2% were active in any assay of this set; here they are far more common.
M18AAP inhibitor: PfM18AAP enzyme inhibition; recombinant PfM18AAP, H-Glu-NHMec fluorogenic cleavage; inhibition, % at 7.35 µM; hit rate 1.2% among 290,000; AID 1822;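 active = inhibition above the campaign mean inhibition over all tested compounds plus 3 SD, cut at about 28% in these data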;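 also: 0% = plate median of test compound wells and 100% = 2 mM ZnCl2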
PLCb3 inh: PLC-beta3 (human) inhibition, primary screen; Q01970; Purified PLC-beta3, fluorogenic substrate, fluorescence; inhibition, % at 12.2 µM; hit rate 0.18% among 370,000;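 also: 0% = median of compound wells on plate and 100% = full blocker control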
Target sequence (Q01970 whole entry, looked up): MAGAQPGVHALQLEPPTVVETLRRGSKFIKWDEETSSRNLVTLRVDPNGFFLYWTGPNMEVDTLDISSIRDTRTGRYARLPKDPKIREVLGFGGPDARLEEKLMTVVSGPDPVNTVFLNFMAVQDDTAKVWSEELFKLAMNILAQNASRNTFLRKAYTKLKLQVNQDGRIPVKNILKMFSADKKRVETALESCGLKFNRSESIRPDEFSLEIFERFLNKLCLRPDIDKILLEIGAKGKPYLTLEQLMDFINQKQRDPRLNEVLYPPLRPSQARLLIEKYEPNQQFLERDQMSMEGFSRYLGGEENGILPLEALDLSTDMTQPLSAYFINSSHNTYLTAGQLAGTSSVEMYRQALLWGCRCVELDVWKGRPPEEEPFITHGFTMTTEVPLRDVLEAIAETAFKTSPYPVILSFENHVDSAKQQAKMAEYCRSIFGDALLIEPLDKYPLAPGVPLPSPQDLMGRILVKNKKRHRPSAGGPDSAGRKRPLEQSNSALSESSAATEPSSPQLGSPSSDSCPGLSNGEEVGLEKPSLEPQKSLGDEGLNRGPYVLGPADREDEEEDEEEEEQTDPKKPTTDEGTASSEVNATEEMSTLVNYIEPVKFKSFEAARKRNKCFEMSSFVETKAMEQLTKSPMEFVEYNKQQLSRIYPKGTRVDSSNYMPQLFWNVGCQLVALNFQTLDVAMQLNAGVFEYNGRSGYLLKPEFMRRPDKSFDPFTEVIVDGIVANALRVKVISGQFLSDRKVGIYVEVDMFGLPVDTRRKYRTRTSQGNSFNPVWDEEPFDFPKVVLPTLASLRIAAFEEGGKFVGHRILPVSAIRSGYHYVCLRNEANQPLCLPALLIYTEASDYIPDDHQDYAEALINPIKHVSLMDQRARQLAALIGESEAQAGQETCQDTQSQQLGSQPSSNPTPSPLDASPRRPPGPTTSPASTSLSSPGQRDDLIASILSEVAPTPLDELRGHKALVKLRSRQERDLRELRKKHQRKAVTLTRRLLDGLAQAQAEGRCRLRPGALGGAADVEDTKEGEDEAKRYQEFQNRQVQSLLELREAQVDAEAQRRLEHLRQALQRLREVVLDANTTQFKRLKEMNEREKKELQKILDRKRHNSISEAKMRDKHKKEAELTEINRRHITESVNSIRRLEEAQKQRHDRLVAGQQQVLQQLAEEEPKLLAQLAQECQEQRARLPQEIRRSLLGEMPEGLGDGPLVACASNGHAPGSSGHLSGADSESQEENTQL
GC-B act: GC-B (human) receptor activation. HEK293-GC-B cells, CNP EC30, cGMP TR-FRET; 0% at EC30 CNP, 100% saturating CNP. activation, % at 10 µM. hit rate 0.11% among 370,000. AID 1920062;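 active = activation at 10 µM reaching about 35% in either raw or pattern-adjusted values, limit read from the data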
Rce1 inh: blocks yeast Ras-converting enzyme; yeast membranes, quenched prenylated peptide cleavage fluorescence; AID 2563; hit rate 0.27% among 290,000; calls only; Q03530;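 active = fall in fluorescence gain of 50% or more versus controls, with final raw signal at or below 3038400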;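 also: plate controls were neutral control wells for no effect and wells lacking membranes for full effect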
PLCg1 inh: PLC-gamma1 (human) inhibition, primary screen; purified PLC-gamma1, fluorogenic substrate, fluorescence; inhibition, % at 12.2 µM; hit rate 0.84% among 370,000; AID 720700; in the data active = inhibition above about 9.5%
GC-A act: GC-A (human) enzyme activation; hit rate 0.14% among 370,000; P16066; HEK293 GC-A cells, cGMP TR-FRET, EC30 ANP; 0% at EC30 ANP, 100% saturating ANP; activation, % at 10 µM; in the data active = activation above about 40%
PLCgamma1 ctr: PLC-gamma1 inhibition, counter-screen for PLC-beta3 hits | AID 743258 | purified PLC-gamma1, fluorogenic substrate, fluorescence | inhibition, % at 12.3 µM | hit rate 3.1% among 3,300 | shares compounds with PLCg1 inh; in the data active = inhibition above about 9.5%
PLCbeta3 conf: human PLC-beta3 inhibition, confirmation | hit rate 1% among 3,300 | inhibition, % at 12.3 µM | purified PLC-beta3, fluorogenic substrate fluorescence | AID 743261 | shares compounds with PLCg1 inh
The depositor's hits bear a star; i = inactive; nt = no result shown. Rule as the data show it, unless noted: active = inhibition above about 11%; inactive = the rest.

SMILES	M18AAP inhibitor	PLCb3 inh	GC-B act	Rce1 inh	PLCg1 inh	GC-A act	PLCgamma1 ctr	PLCbeta3 conf
C[C@H](CO)N1C[C@H](C)[C@@H](CN(C)S(C)(=O)=O)Oc2c(NC(=O)Nc3ccc(C(F)(F)F)cc3)cccc2C1=O	nt	12*	-4	nt	8	-2	-4	2
C[C@]1(O)CC(=O)C=C[C@H]1Nc1ccccc1	nt	1	7	nt	17*	3	-4	-1
COCCN1Cc2cccc(C(=O)NCc3ccccn3)c2C1=O	-11	-3	2	i	2	8	nt	nt
Cc1cccc(CCNC(=O)C2CCCN(S(=O)(=O)c3cccc4nsnc34)C2)c1 (stereo not drawn)	8	9	0	i	17*	-4	-2	1
CC1C(=O)Nc2ccccc2N1C(=O)c1ccc(Cl)c(Cl)c1 (stereo not drawn)	-2	-8	-11	i	1	-54	nt	nt
COc1ccc(-c2nnc(SC(C)C(=O)Nc3nccs3)n2Cc2ccccc2)cc1OC (stereo not drawn)	5	2	-5	i	9.8*	-4	-5	-3
O=C(CSc1nnc(-c2ccccc2)n1Cc1ccco1)Nc1ccc(OCc2ccccc2)cc1	nt	7	7	nt	11*	-2	1	0
COC(=O)[C@]12C[C@H](CC(=O)NCc3cccc4ccccc34)C(=O)N(CCc3ccc(OC)c(OC)c3)C1=C[C@H](C(C)C)O[C@@H]2C1CC1	nt	2	2	nt	1	-3	nt	nt
COC(=O)c1cc(S(=O)(=O)N2CCOCC2)c(Cl)cc1N1CCOCC1	-7	1	5	nt	-3	0	nt	nt
CCC(C)[C@H]1CNCCN1CCc1cccc2ccccc12 (stereo partly drawn)	nt	8	-20	i	11*	-12	-5	0
COc1ccc(-n2c(SCC(=O)NN=Cc3c(O)ccc4ccccc34)nnc2-c2ccc(C(C)(C)C)cc2)cc1	nt	0	4	nt	0	0	nt	nt
CCOC(=O)N1CCN(C(=O)CN(c2cccc(C)c2)S(=O)(=O)c2ccccc2)CC1	4	-1	6	i	-1	-2	nt	nt
CCOC(=O)C1=C(C)OC2(O)c3ccccc3C(=O)C12O (stereo not drawn)	-1	2	-2	i	10*	8	-2	-4
Cc1sc(NC(=O)CCC(=O)O)c(C#N)c1C	16	-6	3	i	11*	4	-7	1
C=CCN1[C@H](Cc2ccccc2)COc2cc(F)ccc2S1(=O)=O	nt	1	-6	nt	2	1	nt	nt
Cc1ccccc1C(=O)NC(C)c1ccc2c(c1)CCCC2 (stereo not drawn)	2	13*	-8	i	10*	-2	2	7
Cc1csc2nc(CSc3nc4ccccc4o3)cn12	-3	0	3	nt	0	1	nt	nt
CC(C(=O)c1ccc(-c2ccccc2)cc1)[n+]1cccc(NC(=O)c2ccccc2)c1 (stereo not drawn)	2	2	-7	i	9.7*	-1	1	0
Cc1nnc(N/N=C/c2cccc(C(F)(F)F)c2)n1N	2	11	-1	i	13*	1	-3	0
CCOc1cc(S(=O)(=O)NCc2ccccc2)c(OCC)cc1-n1cnnn1	3	-59	3	i	-49	5	nt	nt
C[C@@H]1CN([C@H](C)CO)C(=O)CCCn2cc(nn2)CO[C@H]1CN(C)S(=O)(=O)c1cn(C)cn1	nt	3	2	nt	1	4	nt	nt
O=C(NC1CCCc2c1cnn2-c1ccc(F)cc1F)c1cccs1 (stereo not drawn)	nt	3	2	nt	-1	-1	nt	nt
Cc1cccc(NC(=O)CC2Nc3cccc4cccc(c34)NC2=O)c1 (stereo not drawn)	3	-15	-4	i	-7	2	nt	nt
O=C(CN1C(=O)/C(=C/c2ccco2)SC1=S)Nc1ccc(O)c(C(=O)O)c1	24	-26	-1	i	46*	3	36*	-17
NC(CCc1ccccc1)c1csc(NC(=O)Nc2ccccc2Oc2ccccc2)n1 (stereo not drawn)	nt	6	-1	nt	16*	-4	-1	-3
SMILES	M18AAP inhibitor	PLCb3 inh	GC-B act	Rce1 inh	PLCg1 inh	GC-A act	PLCgamma1 ctr	PLCbeta3 conf
COc1cc2c3cc1Oc1cc(ccc1O)C[C@@H]1c4c(cc(OC)c(O)c4Oc4ccc(cc4)C[C@@H]3N(C)CC2)CC[N+]1(C)C	nt	10	-2	nt	13*	2	-3	-1
Cc1cc(NC(=O)CSc2nnc(CNC(=O)c3ccccc3)o2)no1	10	-5	0	i	3	2	nt	nt
O=C(/C=C/Nc1ccc(F)cc1F)c1ccc(Br)cc1	nt	1	-3	i	12*	1	-67	-60
O=c1c(-c2ccnn2-c2ccc(F)cc2)cnc2n1CCS2	4	0	-4	i	-1	-1	nt	nt
Cc1ccc(S(=O)(=O)N2CCCC2C(=O)Nn2cnnc2)cc1 (stereo not drawn)	7	3	1	i	2	-1	nt	nt
O=C(CNC(=O)c1cccc(F)c1)OCC(=O)N1CCCc2ccccc21	4	5	-6	i	12*	0	-2	-1
O=S1(=O)c2ccc(N3CCN(Cc4ccccc4F)CC3)cc2Oc2ccccc2CN1Cc1cn(Cc2cccc(F)c2)nn1	nt	-3	2	nt	-3	1	nt	nt
CCOC(=O)NCc1ccc(S(=O)(=O)Nc2ccc(C)cc2)cc1	10	4	3	i	13*	0	-7	-4
CC(C)N1CCN(c2ccc(OCC3COC(Cn4cncn4)(c4ccc(Cl)cc4Cl)O3)cc2)CC1 (stereo not drawn)	nt	9	1	nt	9.8*	0	2	0
Cc1ccc(S(=O)(=O)NC2c3cccc4cccc(c34)C2Sc2n[nH]c(N)n2)cc1 (stereo not drawn)	8	-2	-4	i	9.9*	0	-3	-3
Cc1scc(C(=O)N/N=C/c2ccsc2)c1C	-18	0	-3	i	-2	4	nt	nt
C#CCOCCOCCOCCNc1nc(N2CCOCC2)nc(N2CCN(C(=O)CCCCCCCCCCNC(=O)[C@H]([C@@H](C)CC)n3cc(CCCCN=C(N)N)nn3)CC2)n1	nt	-1	-4	nt	3	5	nt	nt
Cc1ccc(S(=O)(=O)N2CCCCC2)cc1C(=O)Nc1ccc(N2CCOCC2)cc1	-6	2	-1	i	12*	-2	-6	-4
COc1cc(/C=C(\C#N)C(=O)NCC2CCCO2)ccc1OCC(=O)O (stereo not drawn)	3	-16	1	i	-12	-1	nt	nt
CCOC(=O)N1CCN(C(=O)CN(c2cccc(C)c2)S(=O)(=O)c2ccc(C)cc2)CC1	-1	2	2	i	20*	3	-15	-1
